Measured values as given in PubChem BioAssay (Tox21).
Inconclusive results are not listed. Activity calls are given as the source filed them. Unless noted, calls come from the whole dose curve; as a rule, active = well fitted curve in the direction sought with a large enough effect in the repeat runs; inconclusive = weak or mixed curves; inactive = no such curve, though single readings can be large; an effect the other way counts as inactive or inconclusive.

Legend:
[1] = qHTS assay to identify small molecule antagonists of the estrogen related receptor (ERR) signaling pathway (AID 1224819; note: nearly all actives have a fitted effect of over 50% in size; note: potency is the fitted concentration of half-maximal effect)
Outline: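 ERR reporter cells were plated at 2,000 cells/well and left 6 h at 37 C/5% CO2 before pin-tool transfer of compounds in DMSO. After 18 h at 37 C, One-Glo was added and luminescence was read 30 min later at room temperature.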

[2] = qHTS assay to identify small molecule agonists of the estrogen related receptor (ERR) signaling pathway (AID 1224820)
Outline: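 Luminescence readout (One-Glo, 30 min RT) from NTP-supplied ERR cell line exposed to compounds for 18 h at 37 C. Cells seeded 2,000 per well and pre-incubated 6 h before pin-tool compound transfer.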

[3] = test system: estrogen-related receptor alpha (ERRalpha) with PGC-1alpha coactivator, human; experiment: qHTS assay to identify small molecule antagonists of the estrogen related receptor signaling pathway with the pleiotropic PPARgamma coactivator (PGC) (AID 1224821; calls by dose curve; note: nearly all actives have a fitted effect of over 50% in size; note: potency is the fitted concentration of half-maximal effect)
Outline: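 PGC/ERR reporter cells; 6 h pre-incubation 37 C/5% CO2; pin-tool compound in DMSO, 18 h 37 C; One-Glo added, 30 min RT; luminescence read. qHTS antagonist mode.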

[4] = qHTS assay to identify small molecule antagonists of the estrogen related receptor signaling pathway with the pleiotropic PPARgamma coactivator (PGC) cell viability counter screen (AID 1224822;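 note: series mostly up to about 46 µM; viability read after 17.5 h compound exposure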)
Outline: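 Viable cell signal (CellTiter-Fluor, 30 min, 37 C/5% CO2) was measured in PGC/ERR cells after a 17.5 h compound incubation.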

[5] = qHTS assay to identify small molecule agonists of the estrogen related receptor signaling pathway with the pleiotropic PPARgamma coactivator (PGC) (AID 1224823)
Outline: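 Luminescence readout (One-Glo, 30 min RT) from PGC/ERR cell line treated 18 h at 37 C with pin-tool-delivered DMSO compound solutions; cells plated 6 h before dosing. Quantitative HTS format.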

[6] = qHTS assay for small molecule agonists of the p53 signaling pathway (AID 651631; calls by dose curve; note: nearly all actives have a fitted effect of over 15% in size)
Outline: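 Beta-lactamase reporter activity under p53 response elements was quantified in HCT-116 cells by FRET fluorescence, following 16 h incubation with test compounds at 37 °C and 2 h substrate development at room temperature.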

Aromatase (Homo sapiens) = Aromatase (Homo sapiens) (UniProt P11511); experiment: qHTS assay to identify aromatase inhibitors (AID 743083); note: series mostly up to about 70 µM; nearly all actives have a fitted effect of over 55% in size
Sequence of Aromatase (Homo sapiens) (P11511 whole entry, looked up): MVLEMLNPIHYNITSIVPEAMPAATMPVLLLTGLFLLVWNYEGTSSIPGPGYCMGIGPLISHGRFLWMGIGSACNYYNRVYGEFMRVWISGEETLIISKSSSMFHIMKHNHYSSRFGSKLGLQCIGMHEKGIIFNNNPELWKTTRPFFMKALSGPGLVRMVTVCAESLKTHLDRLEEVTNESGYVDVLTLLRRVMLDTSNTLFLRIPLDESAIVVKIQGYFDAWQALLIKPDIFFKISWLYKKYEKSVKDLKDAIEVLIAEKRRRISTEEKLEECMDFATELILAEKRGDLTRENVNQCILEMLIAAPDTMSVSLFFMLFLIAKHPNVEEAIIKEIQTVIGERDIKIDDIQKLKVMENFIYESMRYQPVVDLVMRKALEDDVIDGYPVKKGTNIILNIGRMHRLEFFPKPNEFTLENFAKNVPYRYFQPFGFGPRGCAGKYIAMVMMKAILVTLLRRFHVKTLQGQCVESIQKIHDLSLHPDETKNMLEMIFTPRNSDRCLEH

[7] = molecular target: Aryl hydrocarbon receptor (Homo sapiens) (UniProt P35869); experiment: qHTS assay to identify small molecule that activate the aryl hydrocarbon receptor (AhR) signaling pathway (AID 743085); note: potency is the fitted concentration of half-maximal effect; nearly all actives have a fitted effect of over 15% in size
Sequence of Aryl hydrocarbon receptor (Homo sapiens) (P35869 whole entry, looked up): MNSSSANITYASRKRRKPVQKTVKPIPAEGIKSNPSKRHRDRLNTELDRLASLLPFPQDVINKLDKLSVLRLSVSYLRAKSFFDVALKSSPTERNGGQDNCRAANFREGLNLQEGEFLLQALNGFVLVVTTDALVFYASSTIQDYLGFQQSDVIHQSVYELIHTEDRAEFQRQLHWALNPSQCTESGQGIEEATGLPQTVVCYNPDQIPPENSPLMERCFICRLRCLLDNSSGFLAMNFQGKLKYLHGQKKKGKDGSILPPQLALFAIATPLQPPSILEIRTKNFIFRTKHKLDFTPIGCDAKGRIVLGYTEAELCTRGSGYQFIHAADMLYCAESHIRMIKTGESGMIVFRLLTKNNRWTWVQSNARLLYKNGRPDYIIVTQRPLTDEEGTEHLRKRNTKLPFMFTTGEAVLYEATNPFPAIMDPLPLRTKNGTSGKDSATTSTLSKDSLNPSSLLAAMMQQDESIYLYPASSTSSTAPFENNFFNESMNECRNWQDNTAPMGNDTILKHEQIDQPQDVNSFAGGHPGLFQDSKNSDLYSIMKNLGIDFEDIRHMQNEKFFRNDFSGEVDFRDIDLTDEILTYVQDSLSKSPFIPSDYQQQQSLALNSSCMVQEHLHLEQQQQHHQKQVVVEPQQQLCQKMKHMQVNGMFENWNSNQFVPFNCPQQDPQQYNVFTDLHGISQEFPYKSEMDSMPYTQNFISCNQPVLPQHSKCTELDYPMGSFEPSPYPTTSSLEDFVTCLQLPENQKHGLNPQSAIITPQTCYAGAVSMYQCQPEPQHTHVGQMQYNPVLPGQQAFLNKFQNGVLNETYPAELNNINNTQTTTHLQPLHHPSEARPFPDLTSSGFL
Outline: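 Stably transfected human liver carcinoma cells (HG2L7.5c1; 20 DRE-firefly luciferase) were incubated 5 h, dosed, and kept 24 h at 37C. Agonism was scored from increased luciferase luminescence.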

[8] = qHTS assay to identify small molecule agonists of H2AX (AID 1224845; active = well fitted activation curve with a large enough effect in the signal ratio in the repeat runs, not every such curve was filed as active; the % refers to the signal ratio)
Outline: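 Wild-type CHO-K1 cells plated overnight, then exposed 3 hr at 37C to compounds at 15 concentrations (0.76% DMSO). Lysed, then HTRF anti-pH2AX(S139)-cryptate/anti-H2AX-d2 detection after 24 hr at room temperature; emissions 665 and 620 nm.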

[9] = molecular target: Estrogen receptor beta (Homo sapiens) (UniProt Q92731); experiment: qHTS assay to identify small molecule agonists of the estrogen receptor beta (ER-beta) signaling pathway (AID 1259377; active = well fitted activation curve with a large enough effect in the signal ratio in the repeat runs, not every such curve was filed as active; the % refers to the signal ratio)
Sequence of Estrogen receptor beta (Homo sapiens) (Q92731 whole entry, looked up): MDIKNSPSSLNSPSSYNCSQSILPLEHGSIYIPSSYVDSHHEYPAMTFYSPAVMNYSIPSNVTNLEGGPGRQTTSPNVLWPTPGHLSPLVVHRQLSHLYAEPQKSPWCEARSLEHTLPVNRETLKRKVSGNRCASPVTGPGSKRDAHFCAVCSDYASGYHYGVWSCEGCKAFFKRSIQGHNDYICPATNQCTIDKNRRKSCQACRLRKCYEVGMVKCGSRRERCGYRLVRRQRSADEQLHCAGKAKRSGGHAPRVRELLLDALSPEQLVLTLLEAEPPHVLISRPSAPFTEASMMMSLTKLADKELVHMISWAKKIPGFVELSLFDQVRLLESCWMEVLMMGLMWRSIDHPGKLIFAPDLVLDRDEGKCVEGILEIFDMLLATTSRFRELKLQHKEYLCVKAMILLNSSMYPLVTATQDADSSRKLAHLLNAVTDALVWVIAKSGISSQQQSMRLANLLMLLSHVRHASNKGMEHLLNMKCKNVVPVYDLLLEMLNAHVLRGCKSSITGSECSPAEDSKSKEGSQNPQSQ
Outline: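 Reporter cells (HEK293T, ER-beta-UAS-bla) receive compounds or DMSO after a 6 hr pre-incubation. They then incubate 16 hr at 37C/5% CO2, and fluorescence from LiveBLAzer B/G substrate is measured after 2 hours at room temperature.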

[10] = molecular target: Acetylcholinesterase (Homo sapiens) (UniProt P22303); experiment: Acetylcholinesterase (AChE) small molecule antagonists: colormetric cell-based qHTS assay (AID 1347395; calls by dose curve; note: nearly all actives have a fitted effect of over 30% in size)
Sequence of Acetylcholinesterase (Homo sapiens) (P22303 whole entry, looked up): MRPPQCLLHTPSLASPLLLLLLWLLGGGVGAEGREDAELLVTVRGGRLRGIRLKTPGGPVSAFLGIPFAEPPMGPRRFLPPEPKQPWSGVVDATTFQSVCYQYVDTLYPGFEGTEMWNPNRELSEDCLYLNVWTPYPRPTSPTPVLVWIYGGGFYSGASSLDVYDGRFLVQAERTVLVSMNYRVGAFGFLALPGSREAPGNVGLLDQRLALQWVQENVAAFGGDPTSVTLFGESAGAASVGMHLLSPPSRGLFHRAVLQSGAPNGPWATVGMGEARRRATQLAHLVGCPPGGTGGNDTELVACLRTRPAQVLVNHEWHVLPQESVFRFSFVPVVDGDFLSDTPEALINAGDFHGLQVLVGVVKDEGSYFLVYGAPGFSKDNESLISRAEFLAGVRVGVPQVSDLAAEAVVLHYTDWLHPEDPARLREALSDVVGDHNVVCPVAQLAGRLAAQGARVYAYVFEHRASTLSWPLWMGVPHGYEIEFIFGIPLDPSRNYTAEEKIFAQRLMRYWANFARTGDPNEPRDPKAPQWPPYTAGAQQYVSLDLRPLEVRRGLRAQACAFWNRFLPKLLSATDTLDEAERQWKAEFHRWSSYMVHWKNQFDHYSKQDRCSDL
Outline: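 After overnight attachment at 37 C, SH-SY5Y cells get 30 min compound exposure; detection cocktail (acetylthiocholine, DTNB) then incubates 90 min at 37 C, and absorbance reflects AChE-generated thiocholine.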

[11] = molecular target: Acetylcholinesterase (Homo sapiens) (UniProt P22303); experiment: Acetylcholinesterase (AChE) small molecule antagonists: enzyme-based qHTS assay (AID 1347397; calls by dose curve; note: nearly all actives have a fitted effect of over 55% in size); conditions: Potency: AChE enzyme activity inhibition; outcome: AChE enzyme activity inhibition
Outline: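 Compound or DMSO vehicle was pin-transferred onto recombinant human AChE (50 mU/mL as dispensed) and left 30 min at room temperature. Acetylthiocholine with DTNB then started the reaction, read colorimetrically 10 min later.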

[12] = molecular target: Acetylcholinesterase (Homo sapiens) (UniProt P22303); experiment: Acetylcholinesterase (AChE) small molecule antagonists: fluorescence cell-based qHTS assay (AID 1347398; calls by dose curve; note: nearly all actives have a fitted effect of over 50% in size); conditions: Potency: AChE activity; outcome: AChE activity
Outline: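 Using neuroblastoma SH-SY5Y cells as the enzyme source, test chemicals are preincubated 30 min at 37 C; AChE-driven acetylthiocholine cleavage is then quantified by thiocholine-dependent Thiolite Green fluorescence after 40 min at room temperature.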

[13] = molecular target: Acetylcholinesterase (Homo sapiens) (UniProt P22303); experiment: Acetylcholinesterase (AChE) small molecule antagonists: enzyme-based qHTS assay with human liver microsomes (AID 1347399; calls by dose curve; note: nearly all actives have a fitted effect of over 60% in size); conditions: Potency: qHTS inhibition; outcome: qHTS inhibition
Outline: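 Recombinant human AChE (50 mU/mL in the enzyme mix) and human liver microsomes (0.25 mg/mL final) were preincubated with compound and NADPH (0.25 mg/mL final) for 30 min at 37 C. Acetylthiocholine/DTNB was then added; thiocholine was read colorimetrically after 10 min at room temperature.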

Measured: Potency

OCc1cnc[nH]1
inactive: [1] | [2] | [3] | [4] | [5]

C[C@@H](N)Cc1cnc[nH]1
inactive: [1] | [2] | [3] | [4] | [5]

NCCCP(=O)(O)O
inactive: [1] | [2] | [3] | [4]

C[C@@H]1O[C@H](C[N+](C)(C)C)C[C@H]1O
inactive: [1] | [2] | [3] | [4] | [5]

CC(C)(C)c1cc(C=C(C#N)C#N)cc(C(C)(C)C)c1O
inactive: [2] | [5]
active: [1] 0.276 µM | [3] 0.181 µM

C[N+]1(C)CCC(OC(=O)C(c2ccccc2)c2ccccc2)CC1
inactive: [1] | [2] | [3] | [4] | [5]

O=C(N[C@H]1CN2CCC1CC2)c1ccc(Cl)cc1
inactive: [1] | [2] | [3] | [4] | [5]

C[C@H](N)CN1CCc2ccc(Br)cc21
inactive: [1] | [3] | [4] | [5]

O=S1(=O)N(CCN2CC=C(c3c[nH]c4cc(F)ccc34)CC2)c2cccc3c2N1CCC3
active: [1] 16.2 µM | [3] 23.7 µM
inactive: [2] | [5]

Cc1sc2ccccc2c1CC1=NCCN1
inactive: [1] | [2] | [3] | [4] | [5]

CCCN(CCC)[C@H]1CCc2c(F)ccc(O)c2C1
inactive: [1] | [2] | [3] | [4]

CN1CCC[C@@H]1Cc1c[nH]c2ccc(Nc3ncccc3[N+](=O)[O-])cc12
inactive: [1] | [2] | [3] | [5]

Clc1ccc(C(c2ccc(Cl)cc2)n2cc[n+](CC(OCc3ccc(Cl)cc3Cl)c3ccc(Cl)cc3Cl)c2)cc1 (stereo not drawn)
active: [1] 19.6 µM
inactive: [2] | [5]

NCCc1c[nH]c2ccccc12
inactive: [1] | [2] | [3] | [4] | [5]

COc1ccc(OC)c(C(O)C(C)N)c1 (stereo not drawn)
inactive: [1] | [2] | [3] | [4]

CC12NC(Cc3ccccc31)c1ccccc12 (stereo not drawn)
inactive: [1] | [2] | [3] | [4] | [5]

Cn1cnc(CCN)c1
inactive: [1] | [2] | [3] | [4]

CP(=O)(O)C1=CCNCC1
inactive: [1] | [2] | [3] | [4]

Cc1ccc([N+](=O)[O-])cc1N
active: [7] 61.1 µM
not listed: [1] | [2] | [3] | [4] | [5]
inactive: all other assays above
